32 compounds from the supplement of paper PMC4723716 can be followed below.

The structures appear in SMILES notation. ± gives the uncertainty stated by the source. Whole data set: some 9,900 compounds, median “viability index relative to DMSO control” near 1, cut for the lowest 2% near 0.85. For the sample, the lowest values were picked, then their nearest neighbours and some compounds at random.

For this assay, the system named is Plasmodium falciparum NF54 stage V gametocytes. The assay can be described thus: viability index relative to DMSO control (fraction); higher = less gametocyte killing. Particulars: 2.5 µM, incubation time: 72 h. In outline: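 P. falciparum NF54 stage V gametocytes in serum-free screening medium (0.75% gametocytemia, 1.25% hematocrit, 10 µl) were incubated with compound at 2.5 µM in 1,536-well plates for 72 hr at 37°C under low oxygen. Then 3 µl of 2.5 µM MitoTracker Red CMXRos plus 0.13% saponin was added for one to two hours. One field per well was imaged, 20–70 µm2 red particles were counted, and the viability index was the count divided by the plate mean of DMSO wells.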

[1] abbreviates: library set: Broad Institute DOS.
Setting [2] is: library set: Broad Institute Blood Stage.

`O=C(NC[C@@H]1[C@@H](c2ccccc2)[C@H](CO)N1Cc1ccccn1)C1CCCC1` showed a viability index under setting [1] of 1.05 ± 0.068.
Same read-out and setting: next, `COc1ccc2c3c([nH]c2c1)[C@H](CO)N(C[C@]31CCN(CC1)C(=O)Nc1ccc(F)cc1F)C(C)=O`: 0.748 ± 0.035; `COc1ccc(S(=O)(=O)Nc2ccc3c(c2)CC(=O)N([C@@H](C)CO)C[C@@H](C)[C@H](CN(C)C(=O)Nc2c(C)noc2C)O3)cc1`: 0.986 ± 0.019.
The same measure, in the same setting: to `CCCC#Cc1ccc2c(c1)O[C@@H](CN(C)Cc1ccccn1)[C@@H](C)CN([C@@H](C)CO)S2(=O)=O` belongs 0.884 ± 0.045; to `O=C(C[C@H]1CC[C@H]2[C@@H](COC[C@@H](O)CN2Cc2nccs2)O1)NCc1ccccc1Cl`, 1.1 ± 0.03; to `CC(C)(C)S(=O)N1Cc2cc(C(=O)NCc3ccc4c(c3)OCO4)nc(-c3cccc(-c4cc5ccccc5o4)c3)c2[C@H]1CCO` (stereo partly specified), 0.656 ± 0.04.
Same read-out and setting: to `C[C@@H]1CN([C@H](C)CO)C(=O)Cc2cc(NC(=O)Nc3ccc(F)cc3)ccc2O[C@H]1CN(C)S(C)(=O)=O` belongs 0.939 ± 0.16.
As to `Fc1cccc(-c2ccc([C@H]3[C@H]4CNC[C@@H]3N4CC3CCOCC3)cc2)c1`, the viability index under setting [1] came out at 1.02 ± 0.0019.
The same measure, in the same setting: next, `COCC#Cc1ccc([C@@H]2[C@@H](CO)N3C(=O)CN(C(=O)c4ccncc4)C[C@H]23)cc1`: 1.12 ± 0.087.
For `C[C@H](CO)N1C[C@H](C)[C@@H](CN(C)C(=O)Nc2ccc3c(c2)OCO3)Oc2ccc(NC(=O)Nc3ccc(C(F)(F)F)cc3)cc2CC1=O`, the viability index under setting [2] stood at 0.755 ± 0.061.
As for `Cc1ccc(S(=O)(=O)N2CC[C@@H]3[C@@H](CO)Nc4ccc(-c5cccc(C(=O)N(C)C)c5)cc4[C@@H]32)cc1`, the viability index under setting [1] came out at 0.837 ± 0.012.
The same measure, in the same setting: to `O=C(NCC[C@@H]1CC[C@@H](NS(=O)(=O)Cc2ccccc2)[C@@H](CO)O1)C1CCCCC1` belongs 0.968 ± 0.15.
Under setting [1], `OC[C@@H]1[C@H](c2ccc(-c3cccnc3)cc2)[C@@H]2CN(Cc3ccccn3)CCCCN12` showed a viability index of 1.04 ± 0.06.
On the same count and under the same terms, to `COCC(=O)N1CC[C@@]2(CC1)CN([C@@H](CO)c1[nH]c3cc(OC)ccc3c21)S(C)(=O)=O` belongs 1.09 ± 0.06; to `C[C@@H]1CN([C@@H](C)CO)C(=O)c2cc(C#Cc3ccccc3)cnc2O[C@H]1CN(C)C(=O)c1ccccc1`, 1 ± 0.091; to `Cc1ccccc1-c1ccc([C@H]2[C@H](CO)N3CCCCN(S(=O)(=O)Cc4ccccc4)C[C@@H]23)cc1`, 0.924 ± 0.034.
On the same count and under the same terms, next, `CCCC#Cc1ccc2c(c1)O[C@H](CN(C)Cc1ccccn1)[C@H](C)CN([C@@H](C)CO)S2(=O)=O`: 0.847 ± 0.015.
On the same count and under the same terms, to `C[C@@H]1CC(=O)NCC/C=C\C[C@H](c2ccc3c(c2)OCO3)NC1=O` belongs 1.059 ± 0.0056.
Take `C[C@H]1CN([C@@H](C)CO)C(=O)c2cccc(NS(C)(=O)=O)c2O[C@@H]1CN(C)Cc1ccc(-c2ccccc2)cc1`: the viability index under setting [1] came out at 1 ± 0.078.
On the same count and under the same terms, next, `Cc1ccc(S(=O)(=O)Nc2cccc3c2O[C@H](CN(C)C(=O)Nc2ccc(C(F)(F)F)cc2)[C@H](C)CN([C@H](C)CO)C3=O)cc1`: 1.07 ± 0.04.
Same read-out and setting: next, `C/C=C/c1ccc([C@H]2[C@@H](CO)N3C(=O)CN(S(=O)(=O)c4ccccc4)C[C@H]23)cc1`: 0.975 ± 0.12.
Under setting [1], `OC[C@@H]1[C@H](c2ccc(-c3ccc(F)cc3)cc2)[C@H](CNC2CCCC2)N1CCC(F)(F)F` came in with a viability index of 0.837 ± 0.1.
Under setting [1], `CO[C@H](CN(C)Cc1ccc2c(c1)OCO2)[C@H](C)CN(C(=O)c1ccccc1)[C@@H](C)CO` came in with a viability index of 1.067 ± 0.0074.
Under setting [2], `COc1ccc2c3c([C@H](CO)NC[C@]33CCN(Cc4ccc(cc4)-c4ccccn4)CC3)n(C)c2c1` yielded a viability index of 0.835 ± 0.04.
Turning to `O=C(C[C@H]1C=C[C@@H](NC(=O)c2ccncc2)[C@H](CO)O1)NCC1CC1`, under setting [1], the viability index amounted to 1.029 ± 0.0019.
Still for that read-out and setting: next, `CCCN(C)C[C@@H]1Oc2ncc(-c3cccc(OC)c3)cc2C(=O)N([C@H](C)CO)C[C@@H]1C`: 0.691 ± 0.3; `COCc1cn(CC[C@H]2CC[C@H](NC(=O)Nc3c(C)noc3C)[C@@H](CO)O2)nn1`: 0.927 ± 0.067; `CC(C)(C)[S@@](=O)N1Cc2cc(C(=O)NC3CCC3)nc(-c3cccc(-c4ccccc4F)c3)c2[C@H]1CCO`: 1.02 ± 0.012.
Same read-out and setting: to `Cc1ccc(S(=O)(=O)N(C)C[C@@H]2Oc3c(NS(C)(=O)=O)cccc3C(=O)N([C@H](C)CO)C[C@@H]2C)cc1` belongs 0.939 ± 0.13.
For `COc1ccc2c3c([C@@H](CO)N(C[C@]33CCN(CC3)C(=O)Nc3cccc(F)c3)C(=O)C3CCCC3)n(C)c2c1`, the viability index under setting [2] is 0.822 ± 0.039.
Under setting [1], `O=C(C[C@H]1CC[C@H]2NC[C@@H](O)COC[C@@H]2O1)N1CCc2ccccc2C1` returned a viability index of 1.03 ± 0.049.
Same read-out and setting: to `O=C(CC1CC1)N1CC2(C1)[C@@H](c1ccccc1)[C@H](CO)N2C(=O)c1ccccn1` belongs 1 ± 0.013.
